# In all, about 310,000 compounds went through this assay and about 970 (0.31%) were called active.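 Rule for the calls: active = every replicate shows inhibition above about 80%, whatever the replicate mean (limit read from the data); inconclusive = mean inhibition reaches the set limit but some replicate falls short; inactive = the rest.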 For the sample, actives were picked, then their nearest neighbours and some compounds at random.
# Assay: growth inhibition of PfHsp90-expressing yeast, primary screen, antimalarial PfHsp90 inhibitor project, S. cerevisiae, BacTiter-Glo luminescence, single point, set 2 (AID 504621);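 note: yeast relying on Plasmodium falciparum Hsp90 in place of its own; 0% = DMSO neutral controls and 100% = 20 µM radicicol positive controls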
# Conditions: BacTiter-Glo ATP, 48 h, at 9.4 µM, hits give high values, yeast lacking PDR1 and PDR3 efflux regulators
row,SMILES,inhibition
1,C=CC(=O)Nc1ccc(Nc2ccnc(Nc3ccc(N4CCN(C)CC4)cc3)n2)cc1,1.37% (inactive)
2,O=[N+]([O-])c1ccc(N=NNc2ccc([N+](=O)[O-])cc2)cc1,-30.4% (inactive)
3,Cc1cccc(C)c1NC(=O)C(c1ccccc1)N1CC(=O)Nc2ccccc21 (stereo not given),-3.52% (inactive)
4,O=C(Nc1nnc(CCOCCOCCc2nnc(NC(=O)c3ccco3)s2)s1)c1ccco1,4.41% (inactive)
5,O=C(/C=C/c1ccc(Cl)c([N+](=O)[O-])c1)c1ccc(O)cc1,12.9% (inactive)
6,CC(=NNC(=S)N1CCCCCC1)c1ccccn1,91.4% (active)
7,CCCCNC(=O)C(C)N(CCN(C)C)C(=O)CCCCCN1C(=O)NC(c2ccc(Cl)cc2)C(C(=O)OCc2ccccc2)=C1C (stereo not given),-0.725% (inactive)
8,O=[N+]([O-])c1ccc(C=NN=Cc2ccc([N+](=O)[O-])cc2)cc1,-1.39% (inactive)
9,CCOC(=O)C1CCCN(C(=O)CN(c2ccc(OC)cc2)S(=O)(=O)c2c(C)noc2C)C1 (stereo not given),14.1% (inactive)
10,CCOc1ccc(NC(=O)c2nc(SCC)ncc2Cl)cc1,15.7% (inactive)
11,Cc1cc(N=Nc2ccc3ccccc3c2)ccc1O,107% (active)
12,O=C(NCc1ccc2c(c1)OCO2)c1c(-c2ccsc2)sc2ccccc12,20.1% (inactive)
13,CC(C)C[C@H]1CN([C@@H](CC(C)C)CN2CCC[C@@H]2CN2C(=O)C(=O)NC[C@@H]2Cc2ccccc2)C(=O)C(=O)N1CCc1ccccc1,1.81% (inactive)
14,O=C(Nc1ccccc1Cl)O/N=C(/c1ccccc1)c1ccccn1,9.66% (inactive)
15,O=C1C(Cl)=C(Oc2ccccc2)C(=O)c2ccccc21,104% (active)
16,CN(C(=O)c1cccc(NC(=O)Cc2ccc(NC(=O)C3CCCN(C(=O)C4CCCC4)C3)cc2)c1)C1CCC1 (stereo not given),3.19% (inactive)
17,Cc1cccc(NC(=S)N2CCC(C(=O)c3ccc(F)cc3)CC2)c1,-3.65% (inactive)
18,Cc1ccc(/C=N/NC(=O)c2cc3ccccc3cc2O)o1,-3.13% (inactive)
19,COc1ccc(/C=C/C(=O)c2ccc(OC)cc2O)cc1,3.31% (inactive)
20,COc1ccc2c(c1)C(=O)CC(c1ccccc1)O2 (stereo not given),-30% (inactive)

row,SMILES,inhibition
1,Cc1ccc(CS(=O)(=O)c2ncc(Cl)c(C(=O)Nc3nnc(C)s3)n2)cc1,7.63% (inactive)
2,O=C(CSc1ccc(-c2ccco2)nn1)Nc1cccc(F)c1,-6.54% (inactive)
3,CC(C)(C)c1cc(C(=O)N/N=C/c2ccc([N+](=O)[O-])s2)n[nH]1,-5.37% (inactive)
4,O=C(O)CC1=C(Nc2ccccc2)C(=O)N(c2ccccc2)C1c1ccc(Cl)cc1 (stereo not given),-10.5% (inactive)
5,c1ccc(CCc2ccccn2)cc1,12.1% (inactive)
6,O=C(CN1C(=O)NC2(CCCCCCC2)C1=O)NCc1ccc(F)cc1,12.2% (inactive)
7,O=C(CSc1ccc(-c2ccccn2)nn1)Nc1ccccc1,119% (active)
8,CCOC(=O)c1ccc(N2C(=O)CC(N3CCC(C(=O)OCC)CC3)C2=O)cc1 (stereo not given),94.1% (active)
9,O=C(Cc1ccc(Cl)c(Cl)c1)Nc1ccc(SC(F)F)cc1,12.6% (inactive)
10,O=C(Nc1ccccc1)Oc1cccc2cccnc12,104% (active)
11,COc1ccc2c(c1)c(=Cc1ccc(N(C)C)cc1)c1cc(-c3ccccc3)[n+](C)n12,114% (active)
12,C/C(=N\NC(=O)Cc1ccc(Cl)cc1)c1ccccn1,-4.85% (inactive)
13,CSc1ncnc2c1ncn2CC(=O)C1CCC2C3CCC4=CC(=O)CCC4(C)C3CCC12C (stereo not given),17% (inactive)
14,O=C(Nc1nc(-c2ccco2)c(-c2ccco2)s1)c1ccco1,92% (active)
15,CC(C)NC(=O)c1ccc(Cl)cc1Cl,-8.78% (inactive)
16,O=C(CSc1ccc(-c2ccc(-n3cccn3)cc2)nn1)Nc1ccc([N+](=O)[O-])cc1,2.41% (inactive)
17,CCOC(=O)[C@H]1[C@H]2COc3ccc(Br)cc3[C@@H]2N2C(=O)CN(C)C(=O)[C@@]12C,3.33% (inactive)
18,O=C(Nc1ccc2ccccc2c1[N+](=O)[O-])c1ccccc1,-14.2% (inactive)
19,COc1ccc2sc(-c3ccc(N(C)C)cc3)c(-c3ccc4cc[nH]c4c3)c2c1,-6.56% (inactive)
20,CC(=O)Oc1ccc2c(c1)C(=O)c1ccccc1C2=O,6.15% (inactive)

row,SMILES,inhibition
1,COc1ccc(-c2ccc3c(c2)[C@@H]2C[C@H](N(C)S(=O)(=O)c4ccccc4)[C@H]([C@H](C)O)C(=O)N2CC3)cc1,6.39% (inactive)
2,COc1ccc(OCc2cn3c(C)cc(C)nc3n2)cc1,-13.7% (inactive)
3,COc1ccccc1C(=O)c1ccccc1C(=O)c1ccccc1,-29.9% (inactive)
4,O=[N+]([O-])c1ccc(NS(=O)(=O)c2ccccc2)c(Cl)c1,-12% (inactive)
5,Cc1cccc(C=CC(=O)c2ccc(Cl)cc2)c1,5.15% (inactive)
6,Cc1ccc(OCCCn2c(=O)oc3ccccc32)cc1,-16.3% (inactive)
7,CCN1/C(=C\c2ccc3ccccc3[n+]2CC)Sc2cc(C)ccc21,87.5% (active)
8,NS(=O)(=O)c1ccc(CCNC(=O)c2ccc(Cl)c(S(=O)(=O)N3CCCCCC3)c2)cc1,-11.9% (inactive)
9,Cn1nccc1C(=O)N1CCCC(C(=O)c2ccc(Oc3ccccc3)cc2)C1 (stereo not given),-45.9% (inactive)
10,COc1ccc(CNCCCNCc2ccc(OC)c(OC)c2)cc1OC,-32.5% (inactive)
11,COC(=O)/C=C\C(=O)Nc1cccc([N+](=O)[O-])c1,106% (active)
12,CCCCCCCCCCOC(=O)Cn1c(COc2ccc(C)cc2)[n+](C)c2ccccc21,110% (active)
13,CC(CN1CCOCC1)OC(=O)c1ccc(Cl)cc1Cl (stereo not given),-17.2% (inactive)
14,C[C@@H]1C[C@@H]2O[C@H]2/C=C\C=C\C(=O)Cc2c(Cl)c(O)cc(O)c2C(=O)O1,95% (active)
15,Cc1ccc2c(O)c(Cc3ccccc3)c(=O)[nH]c2n1,-3.48% (inactive)
16,C=CCNC(=S)N1CCN(CCN=Cc2c(C)[nH]n(-c3ccc([N+](=O)[O-])cc3)c2=O)CC1,-11.1% (inactive)
17,CCCCNC(=O)C(C)N(CCN(C)C)C(=O)CCCN1C(=O)NC(c2ccc(Cl)cc2)C(C(=O)OCc2ccccc2)=C1C (stereo not given),-3.34% (inactive)
18,COc1cccc2c1C(=O)c1c(O)c3c(c(O)c1C2=O)CC(O)(C(C)=NNC(=O)c1ccc(Cl)c(Cl)c1)CC3OC1CC(N)C(O)C(C)O1 (stereo not given),-3.52% (inactive)
19,COc1ccc(CCC(=O)Nc2ccc(Cl)c(S(=O)(=O)N3CCOCC3)c2)cc1OC,-12.1% (inactive)
20,Oc1cccc(/C=N/Nc2ccc(Cl)nn2)c1O,1.34% (inactive)

# Reference: PubChem BioAssay AID504621 (Broad Institute, 2011)
